Test results published in PubChem BioAssay.

Assay: inhibitors of Chlamydomonas gravitaxis, primary screen, whole organism, Chlamydomonas reinhardtii, WT vs cilia-less mutant, absorbance, 96-well (AID 463189);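 also: 0% = wild type cc124 cells in DMSO and 100% = ciliumless bld1 mutant cells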
Conditions: OD600 absorbance, 2 days, at 10 µM, stronger effect = higher value;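 active = inhibition at or above 50% relative to wild type and mutant plate controls; inactive = inhibition below 50%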

inhibition, inactive:
CN1C[C@H](C(=O)N[C@]2(C)O[C@@]3(O)[C@@H]4CCCN4C(=O)[C@H](Cc4ccccc4)N3C2=O)C[C@@H]2c3cccc4[nH]cc(c34)C[C@H]21 -12.5%
OC1(c2ccc(Cl)cc2)CCN(Cc2c[nH]c3ccccc23)CC1 21.4%
O=C1CCC(c2ccc(-n3ccnc3)cc2)=NN1 -5.18%
O=Nc1c(-c2c(O)[nH]c3ccccc23)[nH]c2ccccc12 1.78%
C[C@@](Cc1ccc(O)c(O)c1)(NN)C(=O)O -8.89%
O=C(O)c1ccccc1Nc1cccc(OCc2ccc3ccccc3n2)c1 8.8%
CNC(=O)[C@H]1O[C@@H](n2cnc3c(N)ncnc32)C(O)[C@H]1O (stereo not given in full) 1.69%
CN=c1nc(-c2ccccc2)n(-c2ccccc2)s1 13%
CCN(Cc1ccncc1)C(=O)C(CO)c1ccccc1 (stereo not given) 7.61%
CCOC(=O)c1cnc2c(cnn2CC)c1NN=C(C)C 7.54%
Cc1nc2c([nH]1)c(=O)n(C)c(=O)n2Cc1ccco1 0.516%
COc1ccc2c(c1)c(CC(=O)O)c(C)n2Cc1ccc(Cl)cc1 -1.76%
COC(=O)[C@H]1[C@H]2C[C@@H]3c4[nH]c5cc(OC)ccc5c4CCN3C[C@H]2C[C@@H](OC(=O)c2cc(OC)c(OC)c(OC)c2)[C@@H]1OC -3.87%
Cc1nc(N=Nc2ccc(S(=O)(=O)O)cc2S(=O)(=O)O)c(COP(=O)(O)O)c(C=O)c1O 2.65%
CC(C)NCC(O)c1ccc(NS(C)(=O)=O)cc1 (stereo not given) -0.482%
CN1CCc2cc(NC(=O)Nc3cccnc3)ccc21 8.14%
CC1COc2c(N3CCN(C)CC3)c(F)cc3c(=O)c(C(=O)O)cn1c23 (stereo not given) 6.49%
CN(C)C(=O)C(CCN1CCC(O)(c2ccc(Cl)cc2)CC1)(c1ccccc1)c1ccccc1 -2.62%
O=c1[nH]c2ccccc2c2ccccc12 6.93%
COc1cc2nc(N3CC=[N+](C(=O)c4ccco4)CC3)nc(N)c2cc1OC 6.38%
Nc1nc2ccc(Cl)cc2c2nc(-c3ccco3)nn12 1.54%
COCC(=O)O[C@]1(CCN(C)CCCc2nc3ccccc3[nH]2)CCc2cc(F)ccc2[C@@H]1C(C)C 11.6%
O=C(O)c1cc(=O)c2ccc(Cl)cc2[nH]1 4.9%
O=C(O)c1cc(=O)c2c(Cl)cc(Cl)cc2[nH]1 2.38%
NCC(O)C1CCCCCCC1 (stereo not given) 2.73%
CC(C)NNC(=O)c1ccncc1 2.86%
CCCCCCCC/C=C\CCCCCCCC(=O)NCCc1ccc(O)c(O)c1 -1.34%
CN(C)C(N)=NCCC[C@H](N)C(=O)O 11.1%
C=CC[C@H](N)C(=O)O 4.13%
CCCCCCCCCCCCCCC[C@H](O)[C@H](N)CO 38.7%
CCC1(C)CC(=O)NC1=O (stereo not given) 1.95%
CCCNC(C)C(=O)Nc1ccccc1C (stereo not given) 6.52%
CCC(C)N(C)C(=O)c1cc2ccccc2c(-c2ccccc2Cl)n1 (stereo not given) 2.31%
NCCCCC(=O)O 9.64%
NC(=O)c1ncn([C@@H]2O[C@H](CO)[C@@H](O)[C@H]2O)c1O 13.2%
Cc1ccc2c(c1)C(N1CCN(C)CC1)=Nc1cccnc1N2 7.3%
Cc1c(CC(C)(C)C(=O)O)n(Cc2ccc(Cl)cc2)c2ccc(F)cc12 1.93%
Nc1ncnc2c1ncn2[C@@H]1O[C@H](CO)[C@H](O)C1O (stereo not given in full) 5.53%
CCC(=O)c1ccc2c(c1)N(CCCN(C)C)c1ccccc1S2 46.1%
NC/C=C/C(=O)O 9.04%
